# The panel holds about 79,000 compounds, 15% with a hit somewhere; the sample as a whole holds those more often. Values without a mark were called inactive. Active and inactive are the calls of the source. Cut-off read from the data, not from the text of the source: active = growth inhibition above about 70%; inactive = the rest.
# Assays:
# [1] = NCI Yeast Anticancer Drug Screen. Data for the rad50 strain (AID 155);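 note: 0% = growth of vehicle-only cultures of the same strain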; details: S. cerevisiae rad50 strain growth inhibition; at 50.0 µM; stronger effect = higher value
# Method in brief: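 Compounds were tested on a yeast strain with an engineered DNA damage repair alteration; the reported value is growth inhibition normalised to vehicle treatment.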
# [2] = NCI Yeast Anticancer Drug Screen. Data for the mec2-1 strain (AID 157); details: S. cerevisiae mec2-1 strain, at 50.0 µM, stronger effect = higher value
# Method in brief: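 Vehicle-treated cultures served as reference for growth inhibition of compound-exposed mec2-1 yeast.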
# [3] = NCI Yeast Anticancer Drug Screen. Data for the sgs1 mgt1 strain (AID 161);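 note: 0% = growth of cultures given vehicle only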; details: S. cerevisiae sgs1 mgt1 strain, at 50.0 µM, stronger effect = higher value
# Method in brief: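 Genetically altered yeast, compound exposure, growth inhibition relative to vehicle.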
# [4] = NCI Yeast Anticancer Drug Screen. Data for the cln2 rad14 strain (AID 165);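 note: 0% = growth equal to vehicle treated cultures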; details: S. cerevisiae cln2 rad14 strain, at 50.0 µM, stronger effect = higher value
# Method in brief: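 Each compound was tested on cln2 rad14 yeast. Inhibition of growth was calculated against vehicle-exposed controls.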
# [5] = NCI Yeast Anticancer Drug Screen. Data for the bub3 strain (AID 167); details: S. cerevisiae bub3 mutant strain, at 50.0 µM, stronger effect = higher value
# Method in brief: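 Growth of a checkpoint-deficient yeast mutant is measured after compound exposure. Values represent inhibition relative to vehicle.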
# [6] = NCI Yeast Anticancer Drug Screen. Data for the mlh1 rad18 strain (AID 175); details: S. cerevisiae mlh1 rad18 strain growth inhibition; at 50.0 µM; stronger effect = higher value
# Method in brief: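 Vehicle-treated cultures served as the reference for growth inhibition in a yeast strain carrying DNA damage repair alterations exposed to each compound.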
SMILES,growth inhibition [1],growth inhibition [2],growth inhibition [3],growth inhibition [4],growth inhibition [5],growth inhibition [6]
CCCCCC(=O)C(C)C1(C(=O)OC)NC(=S)NC(=O)C1C#N (stereo not given),16.8%,14.8%,13.1%,12.4%,-1.9%,17.4%
CC(=O)OC12CC(C)C3(O)C4C=C(C)C(=O)[C@@]4(O)CC(CO)=C[C@H]3C1C2(C)C (stereo not given in full),-4.3%,-6.15%,9.95%,5.35%,6.8%,2.05%
CC(=O)NC(Cc1ccc(C)cc1)C(=O)O (stereo not given),3.35%,-3.75%,20.1%,-3.5%,-3.05%,1.7%
COc1ccc(C2SC(N)=Nc3c2c(C)nn3C(=O)c2ccccc2O)cc1 (stereo not given),15.9%,10.1%,40.5%,5.85%,49.1%,29.4%
CCCCCC(=O)C(C)(c1nc2nnc(NC(=O)Nc3ccc(Cl)cc3)n2[nH]c1=O)c1nc2nnc(NC(=O)Nc3ccc(Cl)cc3)n2[nH]c1=O,-42.8%,-21.6%,-24.3%,-45%,-38.8%,-32.5%
CC1(c2nc3ccccc3[nH]2)CCC(C(=O)O)C(C)(C)O1 (stereo not given),1.75%,-11.2%,-18.4%,15.6%,-19.6%,-32.9%
CC(C)Oc1c(O)c2c3c(oc(=O)n3C=CC2c2ccccc2)c1OC(C)C (stereo not given),86.8% (active),86.9% (active),88.2% (active),86.6% (active),85.5% (active),82.3% (active)
CCOc1ccc(N2CCN(C(=O)Nc3ccccc3OC)CC2)cc1,-4.1%,-6.2%,-1.8%,-47.5%,21.1%,-3.95%
CCCN(C(=O)c1ccccc1)C(C#N)c1ccc(C(C#N)N(CCC)C(=O)c2ccccc2)cc1 (stereo not given),7%,1.2%,-24.4%,-10.9%,-11.8%,-32.5%
CC(C)(c1ccccc1)c1ccc(Oc2ccc(C#N)c(C#N)c2)cc1,-27.2%,-7.6%,-14%,3.3%,-35.8%,-21.6%

# Source: PubChem BioAssay (NCI)
